Assay results from PubChem BioAssay AID1117361 (Southern Research Institute, 2015).
Hit rate of the full screen: of about 3,600 compounds, about 900 (25%) were called active. How the calls were made is not given here. The list is a sample of the results. Results with a measured potency or affinity are listed apart.

These compounds were tested against Protein Tat (Human immunodeficiency virus type 1 group M subtype B (isolate HXB2)) (UniProt P04608) (assay: HIV-1 Tat–TAR interaction blockers – biochemical, fluorescence polarization, FAM-labeled TAR RNA, counter-screen for Vif-APOBEC3G degradation inhibitor project, dose response (AID 1117361)). Conditions: Tat-TAR RNA binding; series mostly up to 100 µM.
`COc1ccc(N2CCC(CNS(=O)(=O)c3cccc(C(F)(F)F)c3)C2)cc1` (configuration not stated) was tested, and the outcome was “inactive”. `COc1ccc(NC(=O)CN2CCN(c3ccc(F)cc3)CC2)cc1Cl` was tested, and the outcome was “inactive”. With `COc1ccc(-c2nc(C#N)c(NCc3ccccc3Cl)o2)cc1OC` the outcome was “inactive”. For `O=C(c1cccc(C(F)(F)F)c1)C1CCCN(C(=O)CCCN2CCCC2=O)C1` (configuration not stated), the outcome was “inactive”. With `CCc1nnc(NC(=O)c2ccc(-c3ccccc3Cl)o2)s1` the outcome was “inactive”. In the case of `CCOC(=O)C1CC(CN2C(=O)c3ccccc3C2=O)OC1=O` (configuration not stated), the outcome is reported as “inactive”. In the case of `CCOC(=O)c1c(C)nn(Cc2cccc(Cl)c2)c1N`, the outcome is reported as “inactive”. For `Nc1ncnc2c1cnn2C1CCCCC1`, the outcome was “inactive”. With `COc1ccccc1N1CCN(CCc2n[nH]c(=S)n2-c2ccccc2)CC1` the outcome was “inactive”. In the case of `S=c1[nH]nc(COc2ccc(Cl)cc2)n1Cc1ccccc1`, the outcome is reported as “inactive”. With `O=C1N(Cc2cccnc2)C[C@@H]2C[C@@H](c3ccc4nsnc4c3)N3CCC[C@@]123` the outcome was “inactive”. `COc1cccc(C(=O)N2CCN(Cc3nc(CC4CC4)no3)CC2)c1` was tested, and the outcome was “inactive”. With `O=C1CCCC(O)=C1C=Nc1ccc(O)cc1` the outcome was “inactive”. For `COc1ccc(N=CC2=C(O)CCCC2=O)cc1`, the outcome was “inactive”. In the case of `CC1CN(C(=O)COC(=O)Cc2ccc(Cl)cc2)CC(C)O1` (configuration not stated), the outcome is reported as “inactive”. In the case of `CCCCn1c(C)nc2c(=O)n(C)c(=O)[nH]c21`, the outcome is reported as “inactive”. In the case of `CCN(CC)CCN1C(=O)C(=O)/C(=C(/O)c2ccc(C)cc2)C1c1ccncc1` (configuration not stated), the outcome is reported as “inactive”. `CC(OC(=O)/C=C/c1ccco1)C(=O)NC1CCCCC1` (configuration not stated) was tested, and the outcome was “inactive”. `CCCc1nc2ccccc2c(C(=O)OCC(=O)N2CCc3ccccc32)c1CC` was tested, and the outcome was “inactive”. In the case of `CN(C1CCCCC1)S(=O)(=O)c1cccc(C(=O)OCC(=O)NC2CCCc3ccccc32)c1` (configuration not stated), the outcome is reported as “inactive”. For `Cc1nc2ccc(NC(=O)c3cc(S(=O)(=O)N4CCOCC4)ccc3C)cc2s1`, the outcome was “inactive”. With `COc1ccc(OCCOC(=O)c2cccc(-n3cnnn3)c2)cc1` the outcome was “inactive”. For `COc1ccc(C(C)(C)C)cc1NC(=O)C1C2C=CC(C2)C1C(=O)O` (configuration not stated), the outcome was “inactive”. `Cc1nc2nc(-c3ccco3)nn2c(C)c1Cl` was tested, and the outcome was “inactive”. In the case of `c1coc(-c2nc3nc4ccccc4n3nc2-c2ccco2)c1`, the outcome is reported as “inactive”. With `Cc1cc(-c2ccco2)n(-c2ccccc2)n1` the outcome was “inactive”. In the case of `O=C(Nc1nc(-c2ccco2)c(-c2ccco2)s1)c1ccc(F)cc1F`, the outcome is reported as “inactive”. `CC1CCc2nc(NC(=O)c3ccco3)sc2C1` (configuration not stated) was tested, and the outcome was “inactive”. `O=C1CN(C(=O)COC(=O)c2oc3ccccc3c2COc2ccccc2)c2ccccc2N1` was tested, and the outcome was “inactive”. `Cc1cc(C(=O)Nc2c(C)cccc2C)n(-c2ccccc2)n1` was tested, and the outcome was “inactive”. With `Cc1ccc(NC(=O)CSc2nnc([C@H](C)NC(=O)OC(C)(C)C)o2)c(C)c1` the outcome was “inactive”. With `Cn1c2ccccc2c2c(C(=O)O)cn(C3CCCC3)c(=O)c21` the outcome was “inactive”. With `CCC(=O)N1CCc2cc(S(=O)(=O)NCCC(=O)NC3CCCc4ccccc43)ccc21` (configuration not stated) the outcome was “inactive”. With `COc1ccc(N(C(=O)c2ccco2)S(=O)(=O)c2cc(Cl)c(Cl)cc2Cl)cc1` the outcome was “inactive”. `O=C(O)CCC(=O)NNC(=O)CCC(=O)NCc1ccccc1` was tested, and the outcome was “inactive”. `CC(c1ccccc1)N(C)CC(=O)NC(=O)NCCC1=CCCCC1` (configuration not stated) was tested, and the outcome was “inactive”. For `O=C(NCc1cccs1)c1ccc2c(c1)ncn2C1CCCC1`, the outcome was “inactive”. For `Cc1cccc2c1N(CCCOc1ccc(C(C)(C)C)cc1)C(=O)C2=O`, the outcome was “inactive”. `O=C(CSc1nc2cc(Cl)ccc2s1)N1CCN(C(=O)c2ccco2)CC1` was tested, and the outcome was “inactive”. In the case of `CCOC(=O)c1cc2sc(C)cc2n1CC(=O)N1CCN(C(=O)c2ccco2)CC1`, the outcome is reported as “inactive”. In the case of `COc1ccccc1CN(C)C(=O)CN1CCN(C(=O)c2cccs2)CC1`, the outcome is reported as “inactive”. With `Cc1nn(-c2ccccc2)c(C)c1/C=N/NC(=O)c1cc(-c2ccccc2)n[nH]1` the outcome was “inactive”. In the case of `COc1ccccc1NS(=O)(=O)c1cccc2cccnc12`, the outcome is reported as “inactive”. `Cn1c(=O)cc(NCc2ccccc2)[nH]c1=O` was tested, and the outcome was “inactive”. For `O=C(NCC1CCCO1)C1CCCN(Cc2cnn(-c3ccccc3)c2-n2cccc2)C1` (configuration not stated), the outcome was “inactive”. For `Cc1ccc2[nH]c(=O)c(CN(Cc3ccco3)C(=O)c3ccncc3)cc2c1`, the outcome was “inactive”. For `COc1ccc2nc3oc(C(=O)N4CCCCC4)cc3cc2c1`, the outcome was “inactive”. With `Cc1ccc(NC(=O)COc2ccccc2C(=O)Nc2ccccc2)cc1Cl` the outcome was “inactive”. For `O=C(CCCCCCC(=O)NCc1ccccc1)NCc1ccccc1`, the outcome was “inactive”. With `COc1cc(NC(=O)Cc2ccccc2)cc(OC)c1` the outcome was “inactive”. `CC(C)Cn1c2c(c(O)c(C(=O)Nc3nccs3)c1=O)CCCC2` was tested, and the outcome was “inactive”. `COc1ccc(-c2[nH]c3ccccc3c2SCCN)cc1` was tested, and the outcome was “inactive”. In the case of `Cc1nnc(N2CCc3ccccc3C2)[nH]c1=O`, the outcome is reported as “inactive”. `CCS(=O)(=O)N1CCC(C(=O)NCc2cccc(OC)c2)CC1` was tested, and the outcome was “inactive”. In the case of `COc1cccc(CC(=O)Nc2nccs2)c1`, the outcome is reported as “inactive”. With `O=C(Cn1cnc2ccccc2c1=O)c1cccs1` the outcome was “inactive”. `CN(C)c1nc(N)nc(CSc2ncc(Cl)cc2Cl)n1` was tested, and the outcome was “inactive”. `Cc1ccccc1CCNC(=O)c1ccc(Cl)c(S(=O)(=O)N2CC(C)OC(C)C2)c1` (configuration not stated) was tested, and the outcome was “inactive”. For `COc1ccccc1-n1cnc2cc(NCc3cccs3)ccc21`, the outcome was “inactive”. With `COc1ccc(S(=O)(=O)N2CCCCCC2)cc1C(=O)OCC(=O)NC(N)=O` the outcome was “inactive”. In the case of `Cn1c(NC(=O)c2cccs2)cc(=O)n(C)c1=O`, the outcome is reported as “inactive”. With `CSc1nc2ccc3nc(NC(=O)c4cccs4)sc3c2s1` the outcome was “inactive”. `CCCCCCn1c(SCC(=O)c2c(N)n(C)c(=O)n(C)c2=O)nc2ccccc21` was tested, and the outcome was “inactive”. For `COc1cccc(C(=O)CSc2nc3ccccc3n2CC(=O)N2CCOCC2)c1`, the outcome was “inactive”. With `CN(CC(=O)NCCc1ccccc1)S(=O)(=O)c1cccs1` the outcome was “inactive”. In the case of `O=C1CCCC2=C1C(c1ccco1)Nc1ccc3ccccc3c12` (configuration not stated), the outcome is reported as “inactive”. With `COc1ccc(C2CC(=O)N3CN(c4ccc(C)c(Cl)c4)CSC3=C2C#N)cc1` (configuration not stated) the outcome was “inactive”. In the case of `COc1ccc(Br)cc1C1CC(=O)N2CN(Cc3ccccc3)CSC2=C1C#N` (configuration not stated), the outcome is reported as “inactive”. `CCOC(=O)CCN(Cc1sccc1C)S(=O)(=O)c1ccc(F)cc1` was tested, and the outcome was “inactive”. In the case of `Cc1ccnc(NC(=O)c2ccc(Cl)c(S(=O)(=O)N3CCCC3)c2)c1`, the outcome is reported as “inactive”. In the case of `COc1ccc(NC(=O)Cn2c(=O)sc3ccccc32)cc1`, the outcome is reported as “inactive”. For `COc1ccc(Cc2nnc(NC(=O)CSc3ccccc3)s2)cc1`, the outcome was “inactive”. With `C[C@@H]1CCCCO[C@H](CN(C)C(=O)c2ccccc2)[C@@H](C)CN([C@H](C)CO)C(=O)c2cc(NC(=O)NC3CCCCC3)ccc2O1` the outcome was “inactive”. With `Cc1cccc(NC(=O)Cn2c(=O)n(Cc3ccco3)c(=N)c3c4c(sc32)COC(C)(C)C4)c1` the outcome was “inactive”. With `CCOc1ccc(-n2c(=O)c3c(C)c(C)sc3n(CC(=O)NCc3ccco3)c2=O)cc1` the outcome was “inactive”. In the case of `CCOC(=O)c1cc([N+](=O)[O-])cc([N+](=O)[O-])c1Sc1ncnc2nc[nH]c12`, the outcome is reported as “inactive”. For `CCCCn1c(N)c(N(CCC(C)C)C(=O)C2=NN(c3cc(C)ccc3C)C(=O)CC2)c(=O)[nH]c1=O`, the outcome was “inactive”. In the case of `CC(=O)N(C1=C(Cl)C(=O)c2ccccc2C1=O)c1ccc(C(=O)O)cc1`, the outcome is reported as “inactive”. For `CCC(C(=O)OCC(=O)Nc1ccc(SC(F)F)cc1)c1ccccc1` (configuration not stated), the outcome was “inactive”. `Cc1ccc(C(c2nnnn2CC2CCCO2)N2CCN(C)CC2)cc1` (configuration not stated) was tested, and the outcome was “inactive”. For `CC(C)CC(c1nnnn1C1CCCCC1)N1CCN(c2ncccn2)CC1` (configuration not stated), the outcome was “inactive”. `CCC(=O)Nc1cc(C(=O)OCC(=O)c2ccccc2Cl)ccc1C` was tested, and the outcome was “inactive”. `O=C(NCc1ccc(Cl)cc1)c1ccccc1Oc1ccccc1` was tested, and the outcome was “inactive”. `COC(Cc1nnc(SC)n1-c1ccc(Cl)cc1)OC` was tested, and the outcome was “inactive”. `CCOC(=O)CSc1nc2c(sc(=S)n2-c2ccccc2OC)c(=O)n1Cc1ccco1` was tested, and the outcome was “inactive”. With `O=C(O)c1ccc(-n2c(-c3cc(-c4ccco4)[nH]n3)n[nH]c2=S)cc1` the outcome was “inactive”. With `CCCn1c(Sc2nc3c(c(=O)[nH]c(=O)n3C)n2CCC)nc2c1c(=O)[nH]c(=O)n2C` the outcome was “inactive”. In the case of `CCC(C)n1cnc2c(c1=O)c1nc3ccccc3nc1n2-c1ccc2c(c1)OCCO2` (configuration not stated), the outcome is reported as “inactive”. With `CCCn1nnnc1-c1cccc(Cl)c1` the outcome was “inactive”. In the case of `COc1ccc(C(=O)CSc2nnc3n2CCCN3C(=O)Nc2ccccc2)cc1`, the outcome is reported as “inactive”. `CN(C)c1nc(N)nc(CSc2nc3c(c(=O)n(C)c(=O)n3C)n2Cc2ccccc2F)n1` was tested, and the outcome was “inactive”. For `CC(=O)Nc1ccc(OCC(O)CNC2CCCC2)cc1` (configuration not stated), the outcome was “inactive”. For `CC(=O)c1ccc(N2C(=NC(=O)C3CCCO3)SC3CS(=O)(=O)CC32)cc1` (configuration not stated), the outcome was “inactive”. With `O=C(c1cc2ccccc2oc1=O)N1CCN(c2ccc(N3CCOCC3)nn2)CC1` the outcome was “inactive”. `COc1ccccc1C1NC(c2ccccc2OC)C(C)C(=O)C1C` (configuration not stated) was tested, and the outcome was “inactive”. With `O=C(c1cccnc1NCc1ccc(F)cc1)N1CCOCC1` the outcome was “inactive”. `CCOc1ccc(C2NC(=O)C(C#N)=C(S)N2c2ccc(OC)cc2)cc1OC` (configuration not stated) was tested, and the outcome was “inactive”. With `CC1(CCc2ccc3c(c2)OCO3)NC(=O)c2ccccc2N1` (configuration not stated) the outcome was “inactive”. With `O=C(COc1ccccc1C(=O)O)Nc1ccc(SC(F)F)cc1` the outcome was “inactive”. For `CCOC(=O)c1c(NC(=O)c2cccs2)sc(C)c1C`, the outcome was “inactive”. With `CCCc1cc(=O)[nH]c(SCC(=O)Nc2cc3c(cc2C(C)=O)OCO3)n1` the outcome was “inactive”. With `Cc1cc(NC(=O)CCC(=O)N(CCC(C)C)C(C(=O)NC2CCCC2)c2cccnc2)no1` (configuration not stated) the outcome was “inactive”. For `COc1ccc2c3c(c(=O)oc2c1OCC(=O)C(C)(C)C)CCCC3`, the outcome was “inactive”. For `Cc1cc(C)c2nc(N3CCCN(C(=O)c4cnccn4)CC3)c(C#N)cc2c1`, the outcome was “inactive”. `NS(=O)(=O)c1cccc(NS(=O)(=O)c2ccc(/C=C/C(=O)OCC(=O)c3ccccc3)cc2)c1` was tested, and the outcome was “inactive”. With `Cc1ccc(-n2nnnc2SCc2ccccn2)cc1C` the outcome was “inactive”. In the case of `Cc1cc(SCC2=NNC(=O)C2)c(Cl)cc1Cl`, the outcome is reported as “inactive”. `Cc1cccc(NC(=O)CC2NC3CCCCC3NC2=O)c1` (configuration not stated) was tested, and the outcome was “inactive”. In the case of `O=C(/C=C/c1ccco1)Nc1ccc(Oc2ccccc2)cc1`, the outcome is reported as “inactive”. In the case of `O=C(/C=C/c1ccco1)NC(=S)Nc1ccc(C(=O)O)cc1`, the outcome is reported as “inactive”. `O=C(CN1C(=O)CSC1=O)Nc1ccccc1N1CCOCC1` was tested, and the outcome was “inactive”. In the case of `CCC(=O)N1CCN(c2ccccc2NC(=O)c2cccc(C)c2)CC1`, the outcome is reported as “inactive”.
